According to PubChem BioAssay (NCI):
The panel holds about 79,000 compounds, 15% with a hit somewhere; the sample as a whole holds those more often. Values without a mark were called inactive. Calls of active or inactive are those of the source. No stated cut-off is given here; in the data, active means growth inhibition above about 70%; inactive means the rest.

Key:
[1] = NCI Yeast Anticancer Drug Screen. Data for the rad50 strain (AID 155);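 further: 0% = growth of vehicle-only cultures of the same strain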; settings: S. cerevisiae rad50 strain growth inhibition; at 50.0 µM; stronger effect = higher value
In short: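 Growth of the mutant yeast was measured after compound exposure and referenced to vehicle-treated cultures.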

[2] = NCI Yeast Anticancer Drug Screen. Data for the mec2-1 strain (AID 157); settings: S. cerevisiae mec2-1 strain, at 50.0 µM, stronger effect = higher value
In short: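 Test agents were screened against the mec2-1 yeast strain, with defined DNA repair or cell cycle alteration. Growth was scored as inhibition against vehicle-only controls.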

[3] = NCI Yeast Anticancer Drug Screen. Data for the sgs1 mgt1 strain (AID 161);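 further: 0% = growth of cultures given vehicle only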; settings: S. cerevisiae sgs1 mgt1 strain, at 50.0 µM, stronger effect = higher value
In short: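 Genetically altered yeast, compound exposure, growth inhibition relative to vehicle.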

[4] = NCI Yeast Anticancer Drug Screen. Data for the cln2 rad14 strain (AID 165);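 further: 0% = growth equal to vehicle treated cultures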; settings: S. cerevisiae cln2 rad14 strain, at 50.0 µM, stronger effect = higher value
In short: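 Growth of compound-exposed yeast (cln2 rad14 genotype) measured and expressed as inhibition relative to vehicle.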

[5] = NCI Yeast Anticancer Drug Screen. Data for the bub3 strain (AID 167); settings: S. cerevisiae bub3 mutant strain, at 50.0 µM, stronger effect = higher value
In short: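 Whole-cell yeast assay. The mutant strain was incubated with compounds, and growth inhibition was determined by comparison with vehicle-treated cells.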

[6] = NCI Yeast Anticancer Drug Screen. Data for the mlh1 rad18 strain (AID 175); settings: S. cerevisiae mlh1 rad18 strain growth inhibition; at 50.0 µM; stronger effect = higher value
In short: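 In this whole-cell yeast screen, a strain with altered DNA damage repair is challenged with compound, and its growth is measured against matched vehicle-treated controls.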

| Compound | growth inhibition [1] | growth inhibition [2] | growth inhibition [3] | growth inhibition [4] | growth inhibition [5] | growth inhibition [6] |
| --- | --- | --- | --- | --- | --- | --- |
| CCCN(CCC)CCCCCCCCN | 29.1% | -13.2% | -3.2% | 12.8% | -7.9% | 16.2% |
| CC(=O)Nc1ccc(C2SCc3nc4ccccc4n32)cc1 (stereo not drawn) | -21.5% | -11.1% | -32.5% | -34.2% | -24.9% | -48.8% |
| CC(=O)CC(C)(C)c1cc(CC(C)(C)C(N)=O)on1 | 0.75% | 0.25% | 17.4% | 11.2% | 11.3% | 17.2% |
| O=c1ccn(C2OC(C(O)CO)C(O)C2O)c(=O)[nH]1 (stereo not drawn) | -4.95% | -2.55% | 5.45% | -60.8% | -8.15% | 9.25% |
| OC1CC2c3ccccc3C1c1cccc[n+]12 (stereo not drawn) | 16.2% | -9.85% | -4.1% | -38.7% | 4.65% | 14.7% |
| CC(C)OC(=O)C(=O)OC(C)C | 14.3% | 20.1% | -24.3% | 0.1% | 0.85% | 1.85% |
| O=S(=O)(Nc1cccc(Br)c1)N1CCCCC1 | 23.5% | 10% | 23.6% | 13.8% | 28.6% | 31.6% |
| Cc1[nH]c(=O)[nH]c(=O)c1/C=C/C(=O)NC(CO)CSC(C)C (stereo not drawn) | -2% | 27.1% | -7.75% | -3.9% | 8.4% | 9.55% |
| Cc1ccccc1C(=O)NNC(=O)c1cccc2ccccc12 | 27.6% | -24.9% | 7.9% | 3.65% | 0.45% | 6.95% |
| C=CCCCCC1CCC2CCC(CCCCC=C)N12 (stereo not drawn) | 40.8% | 28.4% | 38.6% | 42.5% | 49.4% | 35.9% |
| C[n+]1ccc(CCC(=O)Nc2ccccc2)cc1 | 3.65% | 24.3% | -4.35% | 0.3% | 25.6% | 3% |
| CCC(CC)(C1CCC(=O)CC1)C1CCC(=O)CC1 | 45.9% | -3.55% | -1.05% | -9.2% | 37.1% | 13.6% |
| COc1ccc(C(O)c2ccc(OC)cc2)cc1 | -10.8% | -16.6% | -23.9% | 10.1% | -22.3% | -7.6% |
| Cc1ccc(/C=C2/NC(=S)SC2=O)cc1 | -14.1% | -3.6% | 14.6% | 12% | 1.75% | -30.4% |
| O=[N+]([O-])C(/C=C(\Cl)[N+](=O)[O-])=C(N1CCCCC1)N1CCCCC1 | 10.8% | -1.8% | 5.85% | -5.55% | 26.2% | 18.1% |
| COc1cc2c(cc1OC)C(N)CC2=O (stereo not drawn) | 3.15% | 1.4% | -7.25% | 3.65% | 0.5% | -75.3% |
| O=C(OCc1ccccc1CN1CCCCC1)c1ccc([N+](=O)[O-])cc1Cl | -7.4% | -6.45% | 0.85% | -34.9% | -2.6% | -29.7% |
| N#Cc1nc(-c2ccco2)oc1N | -20.8% | 1.85% | -23.2% | 3% | -10.2% | -5.8% |
| CC(C)=CC(=O)OC1C2C(C)=CC(O)C(O)C2(C)C2C3(O)OCC24C(CC(=O)OC14)C(C)C3O (stereo not drawn) | 56.5% | 38.1% | 23.4% | 48.4% | 53.5% | 86.8% (active) |

| Compound | growth inhibition [1] | growth inhibition [2] | growth inhibition [3] | growth inhibition [4] | growth inhibition [5] | growth inhibition [6] |
| --- | --- | --- | --- | --- | --- | --- |
| O=C(c1ccccc1)C(c1ccccc1)C1(O)C(=O)Nc2ccc(Br)cc21 (stereo not drawn) | 0.9% | 7.35% | -0.15% | 16.1% | 54.9% | 7.1% |
| O=C(O)c1ccc(/C=N/NC(=S)Nc2cccc3cccnc23)cc1 | 22.1% | 7.4% | 6.6% | 16.4% | 10.2% | -17.1% |
| O=C1CC2CCCCC2CC1c1ccc(OCc2ccccc2)c(OCc2ccccc2)c1 (stereo not drawn) | -6.7% | -0.25% | 23.6% | 9.1% | -3.55% | -13.7% |
| Cc1ccc(C(=O)CSC2=NCCN2)cc1Cl | -9.75% | -21.8% | -12.6% | -2.2% | -11.9% | 19.2% |
| O=C(NCCO)[C@H](O)[C@@H](O)[C@H](O)[C@H](O)CO | 7.1% | -2% | -3.7% | 16.1% | 14.9% | 15.2% |
| O=C(CCCC(=O)N/N=C/c1cc(Cl)ccc1[N+](=O)[O-])N/N=C\c1cc(Cl)ccc1[N+](=O)[O-] | 20.7% | 12.1% | 11.1% | 10.7% | -1.9% | 7% |
| CC(C)NC(=O)Oc1ccccc1C(=O)OCc1ccccc1 | -0.45% | 14.1% | 28.9% | -15.1% | 13.4% | 21.2% |
| CCCCCCC(=O)OCC | 16.3% | -3.4% | -4.7% | 0.9% | 12.9% | 14.2% |
| CCOC(=O)/C(C#N)=C/NCC1CC1 | -21.8% | -33.5% | 1.6% | 10.6% | -33.2% | -22.6% |
| [O-]c1n[n+](Cc2ccc(Br)cc2)no1 | 6.95% | 15.2% | -4% | 1.2% | 18.4% | 28.3% |
| CC(=O)Oc1ccccc1-c1cc2ccccc2oc1=O | -20.2% | 20.8% | 0.85% | 5.15% | 38.8% | 11.8% |
| COc1ccc(CCNC(=O)c2cccc(Cl)c2)cc1OC | -7.05% | -28.9% | -23.1% | -44.6% | -22% | -12.2% |
| N#C/C(=C/c1cccc(Oc2ccccc2)c1)c1ccccc1 | 11.7% | -28.2% | -0.55% | -1.5% | -23.1% | -14.4% |
| Cc1nc2c(cc1C#N)C(Nc1ccc(Cl)cc1)Oc1ccc([N+](=O)[O-])cc1-2 (stereo not drawn) | -4.6% | -12.3% | 0.5% | -32.2% | -36.5% | -7.5% |
| CCOC(=O)c1ccc(CS(=O)c2ccccc2)c([N+](=O)[O-])c1 (stereo not drawn) | 14.7% | -4.75% | 20.6% | 3.55% | 58.1% | 18.2% |
| O=NN(CCCl)C(=O)/N=N/C(=O)N(CCCl)N=O | 6.25% | -38.9% | -20.4% | 15.2% | -3.85% | 20% |
| CC(C)C(NC(=O)OC(c1ccccc1)c1ccccc1)C(=O)NC(CSC(c1ccccc1)(c1ccccc1)c1ccccc1)C(=O)NCC(=O)OCc1ccccc1 (stereo not drawn) | 4.45% | 5.75% | 4.55% | -19.1% | -10.8% | 27.2% |
| Nc1nc2c(ncn2CC2CCOC2=O)c(=O)[nH]1 (stereo not drawn) | -19.1% | -17.9% | -18.7% | 4.4% | -5.85% | -14.8% |
| O=C1OC(c2ccccc2)=N/C1=C/N1CCCC1C(=O)O (stereo not drawn) | -1% | 5.6% | 15.9% | 10.1% | -4.4% | -6.3% |
